PubChem BioAssay (NCATS)
Unmarked numbers belong to inactive results. Results filed as inconclusive are left out. Activity calls are given as the source filed them. Unless noted, calls follow the shape of the dose curve; as a rule, active = well fitted curve in either direction with a large enough effect (not every such curve was filed as active); inconclusive = small, poorly fitted or top-dose-only effect, or another doubt; inactive = flat fitted curve, though single readings scatter.

How the values were obtained:
[1] = target: Lysosomal acid glucosylceramidase (Homo sapiens) (UniProt P04062); test: Glucocerebrosidase-p2 (AID 348; in the data active = potency below about 10 µM; also: potency is read from the fitted curve at half-maximal effect); conditions: purified GBA, blue fluorogenic substrate, 40 min
Chain of Lysosomal acid glucosylceramidase (Homo sapiens) (P04062 whole entry, looked up): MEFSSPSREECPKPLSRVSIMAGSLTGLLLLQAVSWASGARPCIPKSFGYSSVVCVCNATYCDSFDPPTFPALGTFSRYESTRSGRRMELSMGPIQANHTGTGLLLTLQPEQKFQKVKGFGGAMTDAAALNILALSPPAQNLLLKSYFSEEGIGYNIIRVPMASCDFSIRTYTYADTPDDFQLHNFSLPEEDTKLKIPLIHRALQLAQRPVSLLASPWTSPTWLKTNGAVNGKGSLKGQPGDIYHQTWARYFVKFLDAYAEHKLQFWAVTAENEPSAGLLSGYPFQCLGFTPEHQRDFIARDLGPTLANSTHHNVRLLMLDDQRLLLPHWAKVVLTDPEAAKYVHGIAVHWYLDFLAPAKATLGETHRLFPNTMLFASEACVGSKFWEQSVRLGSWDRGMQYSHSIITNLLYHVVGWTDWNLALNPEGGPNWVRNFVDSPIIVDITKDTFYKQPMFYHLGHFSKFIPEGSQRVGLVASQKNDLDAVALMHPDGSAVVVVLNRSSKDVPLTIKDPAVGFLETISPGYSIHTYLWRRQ
Summary of the method: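 Compounds titrated from 0.6 nM upwards against 0.2 nM enzyme in pH 5.9 citric acid/KH2PO4, taurocholate, tween-20; blue fluorogenic substrate 80 uM, 40 min room temperature, stopped and read Ex 365/Em 440 for AC50.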

[2] = AP1 Signaling Pathway (AID 357); conditions: ME-180 AP-1-bla reporter, EGF-induced, beta-lactamase ratio, 5 h; at 7.69 µM (top of the series) unless noted;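 also: ME-180 reporter cells stimulated with EGF at its EC50 level; % is scaled to controls: 0 for no effect and ±100 for the full control effect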
Summary of the method: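 First, ME-180 AP-1-bla cells were cultured overnight at 37 °C in low-serum Opti-MEM. Next, titrated compounds with EC50 EGF were incubated 5 hours. Finally, CCF4 was added for 2.5 hours and the 460/530 nm ratio recorded.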

[3] = target: Cytochrome P450 1A2 (Homo sapiens) (UniProt P05177); test: p450-cyp1a2 (AID 410; calls by dose curve; also: potency is read from the fitted curve at half-maximal effect;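 as to activity change, negative = inhibition: -100% = full effect of reference inhibitor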); conditions: recombinant CYP1A2, luciferin-ME demethylation, luminescence; series mostly up to 11.4 µM
Chain of Cytochrome P450 1A2 (Homo sapiens) (P05177 whole entry, looked up): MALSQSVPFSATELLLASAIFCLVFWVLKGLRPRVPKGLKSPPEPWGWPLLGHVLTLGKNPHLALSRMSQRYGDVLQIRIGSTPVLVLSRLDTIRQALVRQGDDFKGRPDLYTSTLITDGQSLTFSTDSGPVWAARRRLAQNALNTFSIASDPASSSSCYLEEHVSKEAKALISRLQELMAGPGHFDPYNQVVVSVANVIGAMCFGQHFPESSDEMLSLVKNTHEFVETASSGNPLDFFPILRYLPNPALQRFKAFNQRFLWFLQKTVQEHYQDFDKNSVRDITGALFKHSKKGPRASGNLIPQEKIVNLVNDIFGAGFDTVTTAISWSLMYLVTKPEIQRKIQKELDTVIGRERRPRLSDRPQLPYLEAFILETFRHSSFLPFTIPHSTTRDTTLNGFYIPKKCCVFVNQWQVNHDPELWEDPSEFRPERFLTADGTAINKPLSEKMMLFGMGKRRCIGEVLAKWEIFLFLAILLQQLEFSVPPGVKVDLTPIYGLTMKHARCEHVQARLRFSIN
Summary of the method: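 20nM CYP1A2 with 100uM Luciferin-ME (at Km) in 100mM KPO4; compound preincubated 10 min, NADPH regeneration added, 60 min at room temperature. Luciferin quantified by luminescence after detection reagent; normalized to 57 uM furafylline.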

[4] = NFAT Signaling Pathway (AID 444); conditions: Jurkat NFAT-bla M1, carbachol, beta-lactamase ratio, 5 h; at 7.69 µM (top of the series) unless noted;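 also: carbachol stimulus at about its EC50 of 1 µM final; % is scaled to controls: 0 for no effect and ±100 for the full control effect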
Summary of the method: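 Jurkat cells with NFAT-driven β-lactamase reporter and co-expressed M1 receptor, stimulated with carbachol (final 1 uM, ~EC50), compound titration, 5 h at 37 °C. CCF4 loaded 1 h at RT; 460/530 nm ratio gave %activity and AC50.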

[5] = Stat Signaling Pathway (AID 446); conditions: ME-180 SIE beta-lactamase reporter, IL-6 stimulated, 5 h; at 7.69 µM (top of the series) unless noted;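 also: ME-180 cervical cancer cells given 40 pM IL-6 alongside compound; SIE-controlled beta-lactamase reporter measured as 460/530 nm FRET emission ratio; % is scaled to controls: 0 for no effect and ±100 for the full control effect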
Summary of the method: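 ME-180 cells carrying a SIE-driven beta-lactamase reporter are stimulated with 40 pM IL-6 for 5 h at 37C in the presence of compound. The 460/530 nm FRET substrate ratio is read after 2.5 h at RT. Data are normalised to 300 pM IL-6 and to 125 nM JAK inhibitor controls.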

[6] = target: Glucocorticoid receptor (Homo sapiens) (UniProt P04150); test: GR-GFP Redistribution (AID 450;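 active = compounds whose dose series gives a full or clear partial fitted curve of increased nuclear translocation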; also: potency is read from the fitted curve at half-maximal effect); conditions: U2OS GR-GFP nuclear translocation, laser cytometry, 2 h
Chain of Glucocorticoid receptor (Homo sapiens) (P04150 whole entry, looked up, the tested form may be a part): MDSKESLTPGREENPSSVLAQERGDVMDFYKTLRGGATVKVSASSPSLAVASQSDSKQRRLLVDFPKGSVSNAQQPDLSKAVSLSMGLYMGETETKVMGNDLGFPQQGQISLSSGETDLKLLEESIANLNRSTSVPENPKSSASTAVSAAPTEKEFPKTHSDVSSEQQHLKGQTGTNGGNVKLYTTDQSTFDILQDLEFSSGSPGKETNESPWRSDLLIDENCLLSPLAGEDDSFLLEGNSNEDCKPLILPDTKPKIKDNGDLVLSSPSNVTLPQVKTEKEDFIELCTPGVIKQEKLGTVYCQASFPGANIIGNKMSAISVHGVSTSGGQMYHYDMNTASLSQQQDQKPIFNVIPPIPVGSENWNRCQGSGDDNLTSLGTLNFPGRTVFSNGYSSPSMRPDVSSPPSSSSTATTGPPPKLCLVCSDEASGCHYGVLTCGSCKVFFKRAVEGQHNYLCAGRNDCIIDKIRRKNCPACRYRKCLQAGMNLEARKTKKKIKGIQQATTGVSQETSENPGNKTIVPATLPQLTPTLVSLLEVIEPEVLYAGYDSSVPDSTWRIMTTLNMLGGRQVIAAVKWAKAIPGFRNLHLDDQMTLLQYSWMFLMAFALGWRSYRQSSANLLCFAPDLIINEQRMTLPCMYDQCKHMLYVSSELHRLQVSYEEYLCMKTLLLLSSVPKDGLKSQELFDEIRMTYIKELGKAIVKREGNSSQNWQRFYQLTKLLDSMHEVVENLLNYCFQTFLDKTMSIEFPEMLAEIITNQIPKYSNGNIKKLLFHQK

[7] = target: Glucocorticoid receptor (Homo sapiens) (UniProt P04150); test: GR-EFC Redistribution (AID 451; calls by dose curve; also: potency is read from the fitted curve at half-maximal effect); conditions: CHO-K1 GR-EFC translocation, beta-gal luminescence, 2 h
Summary of the method: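 CHO-K1 cells expressing nuclear EA and GR-ED fragments of b-gal; compounds titrated up to 46 uM final, 2 h at 37 C. GR nuclear translocation read as complemented b-gal luminescence after 1 h RT detection.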

[8] = target: Mitogen-activated protein kinase 10 (Mus musculus) (UniProt Q61831); test: JNK3 AlphaScreen Assay (AID 530); conditions: JNK3 lysate, c-Jun phosphorylation; series mostly up to 11.4 µM;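 also: kinase came from lysate of stimulated human HepG2 cells; signal reports phosphorylation of biotinylated GST-cJun 1-79 at Ser73 with 10 µM ATP; % is scaled to controls: 0 for no effect and ±100 for the full control effect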
Summary of the method: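 Pre-activated (IL-1β/TNFα) JNK3 in HepG2 lysates phosphorylates biotin-GST-cJun(1-79), 10 uM ATP; anti-phospho-cJun(Ser73) AlphaScreen read at room temperature, pH 7.6 Tris buffer. Compounds pre-incubated 15 min as titrations.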

[9] = target: 3',5'-cyclic-AMP phosphodiesterase 4B (Homo sapiens) (UniProt Q07343); test: qHTS Assay for Inhibitors of PDE-IV (AID 607; active = well fitted activation curve with a large enough effect in the main read-out, with a control signal flat, not every such curve was filed as active; also: % of control where 0% means no effect); conditions: HEK293 ACTOne CNG channel cells, membrane potential fluorescence; series mostly up to 22.9 µM
Chain of 3',5'-cyclic-AMP phosphodiesterase 4B (Homo sapiens) (Q07343 whole entry, looked up): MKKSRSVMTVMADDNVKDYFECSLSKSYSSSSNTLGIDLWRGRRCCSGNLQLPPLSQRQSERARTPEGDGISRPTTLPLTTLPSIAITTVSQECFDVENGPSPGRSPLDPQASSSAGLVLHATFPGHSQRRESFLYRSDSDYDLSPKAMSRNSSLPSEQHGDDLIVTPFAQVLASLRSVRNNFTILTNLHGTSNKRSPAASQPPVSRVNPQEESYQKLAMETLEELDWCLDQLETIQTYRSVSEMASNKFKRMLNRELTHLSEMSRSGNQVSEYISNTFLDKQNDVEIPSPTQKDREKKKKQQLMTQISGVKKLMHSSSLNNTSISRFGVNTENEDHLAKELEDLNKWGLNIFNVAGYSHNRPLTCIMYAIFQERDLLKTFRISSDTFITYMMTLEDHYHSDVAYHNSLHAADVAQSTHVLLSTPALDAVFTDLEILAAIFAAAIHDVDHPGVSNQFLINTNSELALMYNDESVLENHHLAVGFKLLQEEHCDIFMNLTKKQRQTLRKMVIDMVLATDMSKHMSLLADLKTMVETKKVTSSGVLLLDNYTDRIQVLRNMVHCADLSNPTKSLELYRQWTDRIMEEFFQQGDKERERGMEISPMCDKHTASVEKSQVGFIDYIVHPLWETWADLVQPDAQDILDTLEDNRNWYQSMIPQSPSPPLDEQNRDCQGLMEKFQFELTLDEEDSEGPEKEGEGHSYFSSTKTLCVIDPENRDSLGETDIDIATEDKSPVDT
Summary of the method: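 HEK293 ACTOne cells with CNG channel (1000/well), endogenous PDE4; membrane potential dye, compounds up to 22.9 uM final. Fluorescence Ex 535/Em 590; RO 20-1724 (100 uM final) as reference.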

For `NC(=S)SCCC(=O)O`, the Potency [1] was greater than 11.4 µM, the activity change, negative = inhibition [2] was 11.1% and the Potency [3] was 1.58 µM (active). The activity change, negative = inhibition [4] was 14.5%, the activity, negative = inhibition [5] was 14.5% and the Potency [6] was greater than 46 µM. The Potency [7] was greater than 9.22 µM, the Potency [8] was “inactive” and the Potency [9] was “inactive”.
Molecule `NC1=C2NC=N[C@@H]2N(C/C=C\c2ccccc2)C=N1` has a Potency [1] greater than 11.4 µM, an activity change, negative = inhibition [2] of 1.36% and an activity change, negative = inhibition [3] of -12.4% [at 2.29 µM]. The activity change, negative = inhibition [4] was 4.81%, the activity, negative = inhibition [5] was 13.2% and the Potency [6] was greater than 46 µM. The Potency [7] was greater than 9.22 µM, the Potency [8] was “inactive” and the Potency [9] was “inactive”.
With `N[C@@H](CSC(=O)c1ccccc1)C(=O)O` the Potency [1] was greater than 11.4 µM, the activity change, negative = inhibition [2] was -5.26% and the Potency [3] was “inactive”. It also gave an activity change, negative = inhibition [4] of 3.72%, an activity, negative = inhibition [5] of 4.69% and a Potency [6] greater than 46 µM. The Potency [7] was greater than 9.22 µM, the Potency [8] was “inactive” and the Potency [9] was “inactive”.
In the case of `O=C(O)c1ccc([N+](=O)[O-])c(P(=O)(O)O)c1`, the Potency [1] is reported as greater than 11.4 µM, the activity change, negative = inhibition [2] is reported as -2.71% and the Potency [3] is reported as “inactive”. For the same molecule, the activity change, negative = inhibition [4] was 12.7%, the activity, negative = inhibition [5] was -0.293% and the Potency [6] was greater than 46 µM. For the same molecule, the Potency [7] was greater than 9.22 µM, the Potency [8] was “inactive” and the Potency [9] was “inactive”.
For `COc1ccc(C[N+](C)(C)N)cc1OC`, the Potency [1] was greater than 11.4 µM, the activity change, negative = inhibition [2] was 0.59% and the Potency [3] was “inactive”. The activity change, negative = inhibition [4] was -4.71%, the activity, negative = inhibition [5] was 7.15% and the Potency [6] was greater than 46 µM. The Potency [7] was greater than 9.22 µM, the Potency [8] was “inactive” and the Potency [9] was “inactive”.
With `C[C@H]1CN(CCO)CCN1c1ccccc1` the Potency [1] was greater than 11.4 µM, the activity change, negative = inhibition [2] was 11.5% and the Potency [3] was “inactive”. For the same molecule, the activity change, negative = inhibition [4] was -5.83%, the activity, negative = inhibition [5] was 7.5% and the Potency [6] was greater than 46 µM. The Potency [7] was greater than 9.22 µM, the Potency [8] was “inactive” and the Potency [9] was “inactive”.
`CC(C)NCC[C@@H](O)c1cc2ccccc2o1` gave a Potency [1] greater than 11.4 µM, an activity change, negative = inhibition [2] of -15% and an activity change, negative = inhibition [3] of -2.1% [at 2.29 µM]. It also gave an activity change, negative = inhibition [4] of -2.7%, an activity, negative = inhibition [5] of 9.58% and a Potency [6] greater than 46 µM. The Potency [7] was greater than 9.22 µM, the Potency [8] was “inactive” and the Potency [9] was “inactive”.
Work on `CC(C)(N)C(=O)N[C@@H]1C(=O)N2[C@@H]1SC(C)(C)[C@H]2C(=O)O` yielded a Potency [1] greater than 11.4 µM, an activity change, negative = inhibition [2] of -6.43% and an activity change, negative = inhibition [3] of 4.4% [at 2.29 µM]. For the same molecule, the activity change, negative = inhibition [4] was -0.727%, the activity, negative = inhibition [5] was -0.982% and the Potency [6] was greater than 46 µM. For the same molecule, the Potency [7] was greater than 9.22 µM, the Potency [8] was “inactive” and the Potency [9] was “inactive”.
For `O=C1c2cc([N+](=O)[O-])ccc2-c2ccc3c4ccc5c6c(ccc(c7ccc1c2c73)c64)C(=O)c1cc([N+](=O)[O-])ccc1-5`, the Potency [1] was greater than 11.4 µM, the activity change, negative = inhibition [2] was 0.115% and the Potency [3] was 0.794 µM (active). It also gave an activity change, negative = inhibition [4] of 21.7%, an activity, negative = inhibition [5] of 9.03% and a Potency [6] greater than 46 µM. For the same molecule, the Potency [7] was greater than 9.22 µM, the Potency [8] was “inactive” and the Potency [9] was “inactive”.
Molecule `O=C(O)/C=C(/C(=O)O)[C@]12CCN3CC4=CCO[C@@H]5CC(=O)N[C@@H]1[C@H]5[C@H]4C[C@H]32` has a Potency [1] greater than 11.4 µM, an activity change, negative = inhibition [2] of 9.14% and an activity change, negative = inhibition [3] of -15% [at 2.29 µM]. It also gave an activity change, negative = inhibition [4] of -1.3%, an activity, negative = inhibition [5] of -7.59% and a Potency [6] greater than 46 µM. The Potency [7] was greater than 9.22 µM, the Potency [8] was “inactive” and the Potency [9] was “inactive”.
In the case of `CCN(CCO)C[C@H]1CCC[C@H]2CCCC[C@@H]21`, the Potency [1] is reported as greater than 11.4 µM, the activity change, negative = inhibition [2] is reported as 16.9% and the Potency [3] is reported as 5.01 µM (active). For the same molecule, the activity change, negative = inhibition [4] was 0.328%, the activity, negative = inhibition [5] was 4.97% and the Potency [6] was greater than 46 µM. For the same molecule, the Potency [7] was greater than 9.22 µM, the Potency [8] was “inactive” and the Potency [9] was “inactive”.
In the case of `CC(C)(C)c1ccc(OC(=O)Nc2ccc(O)c(C(=O)O)c2)cc1`, the Potency [1] is reported as greater than 11.4 µM, the activity change, negative = inhibition [2] is reported as -0.0209% and the activity change, negative = inhibition [3] is reported as 6.5% [at 2.29 µM]. The activity change, negative = inhibition [4] was 6.49%, the activity, negative = inhibition [5] was 0.0223% and the Potency [6] was greater than 46 µM. For the same molecule, the Potency [7] was greater than 9.22 µM, the Potency [8] was “inactive” and the Potency [9] was “inactive”.
For `CC(=O)/C(=N\N=C(N)N)c1ccccc1`, the Potency [1] was greater than 11.4 µM, the activity change, negative = inhibition [2] was 8.04% and the activity change, negative = inhibition [3] was -17.2% [at 2.29 µM]. For the same molecule, the activity change, negative = inhibition [4] was -0.66%, the activity, negative = inhibition [5] was 7.52% and the Potency [6] was greater than 46 µM. For the same molecule, the Potency [7] was greater than 9.22 µM, the Potency [8] was “inactive” and the Potency [9] was “inactive”.
In the case of `O=C1C2[C@@H](c3ccccc3)N[C@@H](c3ccccc3)C1[C@H](c1ccccc1)N[C@H]2c1ccccc1`, the Potency [1] is reported as greater than 11.4 µM, the activity change, negative = inhibition [2] is reported as -5.02% and the Potency [3] is reported as “inactive”. The activity change, negative = inhibition [4] was 3.11%, the activity, negative = inhibition [5] was 1.27% and the Potency [6] was greater than 46 µM. For the same molecule, the Potency [7] was greater than 9.22 µM, the Potency [8] was “inactive” and the Potency [9] was “inactive”.
